Where “and” joins values, the source holds several entries; their conditions need not be identical. Equal entries are not always repeated. Results filed as inconclusive are left out. Calls of active or inactive are those of the source. Unless noted, calls follow the shape of the dose curve; as a rule, active = well fitted curve in the direction sought with a large enough effect in the repeat runs; inconclusive = weak or mixed curves; inactive = no such curve, though single readings can be large; an effect the other way counts as inactive or inconclusive.

Drawing on PubChem BioAssay (Tox21), this text covers Potency for twelve molecules.

Experiment [1] is described as follows: qHTS assay to identify small molecule agonists of the RXR signaling pathway - cell viability counter screen (AID 1159529).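 Also: HEK 293T cells carrying an RXR-alpha UAS beta-lactamase reporter; series mostly up to about 77 µM; nearly all actives have a fitted effect of over 50% in size.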 Put shortly: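 HEK 293T RXRa-bla cells, 2% CS-FBS; 5 h settle; cpd 16 h 37 C, 5% CO2; CellTiter-Glo 30 min RT, luminescence. Tetraoctyl ammonium bromide as positive control.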
Background: Quantitative high-throughput screening tests each substance at several concentrations.

The nature of experiment [2]: qHTS assay to identify small molecule antagonists of the retinoid acid receptor (RAR) signaling pathway - cell viability counter screen (AID 1159551). Also: nearly all actives have a fitted effect of over 35% in size. Also: potency is read from the fitted curve at half-maximal effect. A digest of the protocol: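 In this counter screen, the RARE-luciferase line C3RL4 was exposed for 6 h at 37 C and 5% CO2 to compounds with retinol at 1 uM final. Cellular ATP, read by luminescence, served as the viability measure.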

Experiment [3] can be described thus: qHTS assay to identify small molecule antagonists of the retinoic acid receptor (RAR) signaling pathway (AID 1159552; also: nearly all actives have a fitted effect of over 50% in size; also: potency is read from the fitted curve at half-maximal effect). A digest of the protocol:
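Cells of the C3RL4 line were seeded, incubated overnight, then dosed with compounds in DMSO followed immediately by retinol (1 uM final). Six hours later luciferase detection reagent went in; signal was measured after 30 min at RT.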

A short description of experiment [4]: qHTS assay to identify small molecule antagonists of the estrogen related receptor (ERR) signaling pathway from Tox21 library - cell viability counter screen (AID 1224834). Also: nearly all actives have a fitted effect of over 30% in size. Also: potency is read from the fitted curve at half-maximal effect. Put shortly: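 Counter screen run in ERR cells (2,000 cells/well): cells pre-incubated 6 h, then treated with compounds for 17.5 h at 37 C. Fluorescence was read 30 min after CellTiter-Fluor addition.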

Experiment [5] addresses Luciferin 4-monooxygenase (Photinus pyralis) (UniProt P08659). The experiment is described as follows: qHTS assay to identify small molecule inhibitors of firefly luciferase (AID 1224835). Also: nearly all actives have a fitted effect of over 25% in size. Also: potency is read from the fitted curve at half-maximal effect. A digest of the protocol: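 Biochemical qHTS: compounds run as interplate titrations against purified firefly enzyme, with D-luciferin and ATP each at its KM concentration. Light output recorded by CCD imaging.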

Experiment [6] can be described thus: qHTS assay to identify small molecule agonists of the constitutive androstane receptor (CAR) signaling pathway - cell viability counter screen (AID 1224836). Also: nearly all actives have a fitted effect of over 45% in size. Also: potency is read from the fitted curve at half-maximal effect. A digest of the protocol:
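HepG2-CYP2B6-hCAR, 2500 cells/well, 4 h pre-incubation; cpd 15 conc + PK11195 0.75 uM final; 23 h, 37 C/5% CO2; CellTiter-Fluor, fluorescence.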

The nature of experiment [7]: qHTS assay to identify small molecule antagonists of the constitutive androstane receptor (CAR) signaling pathway - cell viability counter screen (AID 1224837). Also: nearly all actives have a fitted effect of over 45% in size. Also: potency is read from the fitted curve at half-maximal effect. Put shortly: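 CITCO at 50 nM final was added alongside compounds (15 concentrations) to double-stable hCAR/CYP2B6-2.2kb HepG2 cells. Following 23 hr at 37 C, cell viability was quantified by CellTiter-Fluor fluorescence intensity.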

Experiment [8] concerns the target Nuclear receptor subfamily 1 group I member 3 (Homo sapiens) (UniProt Q14994). Put plainly: qHTS assay to identify small molecule antagonists of the constitutive androstane receptor (CAR) signaling pathway (AID 1224838). Also: nearly all actives have a fitted effect of over 40% in size. Also: potency is read from the fitted curve at half-maximal effect. A digest of the protocol:
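Inhibition of CITCO-driven (50 nM final) CYP2B6 reporter expression is measured in HepG2 cells stably carrying hCAR. Fifteen compound concentrations are applied for 24 h at 37 C, followed by luciferase luminescence.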

For experiment [9] the target is unchanged. Put plainly: qHTS assay to identify small molecule agonists of the constitutive androstane receptor (CAR) signaling pathway (AID 1224839). Also: nearly all actives have a fitted effect of over 15% in size. Also: potency is read from the fitted curve at half-maximal effect. Put shortly: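 HepG2-CYP2B6-hCAR cells, 2500/well, 4 h pre-incubation; compounds 15 conc.; PK11195 0.75 uM final; 24 h, 37 C/5% CO2; ONE-Glo luciferase read.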
Experiment [10] in a line: qHTS assay to identify small molecule antagonists of the estrogen related receptor signaling pathway with the pleiotropic PPARgamma coactivator (PGC) from Tox21 10K library - cell viability counter screen (AID 1224840; active = well fitted cell-killing curve with a large enough effect in the repeat runs, not every such curve was filed as active; also: nearly all actives have a fitted effect of over 40% in size; also: potency is read from the fitted curve at half-maximal effect). A digest of the protocol:
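Readout: fluorescence intensity from CellTiter-Fluor after 30 min at 37 C/5% CO2. Preceded by 17.5 h treatment of PGC/ERR cells with DMSO-dissolved compounds, added 6 h post-seeding.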

The target of experiment [11] is Thyrotropin receptor (Homo sapiens) (UniProt P16473). The experiment is described as follows: qHTS assay to identify small molecule agonists of the thyroid stimulating hormone receptor (TSHR) signaling pathway (AID 1224843; calls by dose curve; also: nearly all actives have a fitted effect of over 45% in size). A digest of the protocol: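 Agonist-mode screen: TSHR HEK293 cells received test chemicals for half an hour at room temperature, then HTRF cAMP detection reagents for one hour prior to fluorescence measurement. Each chemical ran as a 15-concentration series, triplicated.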

Experiment [12] is described as follows: qHTS assay to identify small molecule antagonists of the estrogen related receptor signaling pathway with the pleiotropic PPARgamma coactivator (PGC) from Tox21 10K library (AID 1224841; call rule not given here; also: actives are mostly falling curves and most rising ones were filed inactive; nearly all actives have a fitted effect of over 50% in size; also: potency is read from the fitted curve at half-maximal effect). A digest of the protocol:
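One-Glo luminescence, measured after half an hour at room temperature, quantified reporter output of PGC/ERR cells. These had been plated at 2,000 per well, incubated 6 h, dosed with compounds in DMSO, then kept 18 h at 37 C.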

The nature of experiment [13]: qHTS assay to identify small molecule agonists of the estrogen related receptor signaling pathway with the pleiotropic PPARgamma coactivator (PGC) from Tox21 10K library (AID 1224842). Also: nearly all actives have a fitted effect of over 15% in size. Put shortly: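 PGC/ERR reporter cell line, 2,000 cells per well, incubated 6 h at 37 C before 23 nL compound in DMSO was added. After 18 h at 37 C, One-Glo luminescence read following 30 min at room temperature.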

The nature of experiment [14]: qHTS assay to identify small molecule agonists of the retinoic acid receptor (RAR) signaling pathway (AID 1159553). A digest of the protocol:
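In this cell-based screen, 1,000 C3RL4 cells per well were cultured overnight, dosed with test chemicals in DMSO for 6 hr, and assessed for RARE luciferase luminescence.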

Chain of Thyrotropin receptor (Homo sapiens) (P16473 whole entry, looked up): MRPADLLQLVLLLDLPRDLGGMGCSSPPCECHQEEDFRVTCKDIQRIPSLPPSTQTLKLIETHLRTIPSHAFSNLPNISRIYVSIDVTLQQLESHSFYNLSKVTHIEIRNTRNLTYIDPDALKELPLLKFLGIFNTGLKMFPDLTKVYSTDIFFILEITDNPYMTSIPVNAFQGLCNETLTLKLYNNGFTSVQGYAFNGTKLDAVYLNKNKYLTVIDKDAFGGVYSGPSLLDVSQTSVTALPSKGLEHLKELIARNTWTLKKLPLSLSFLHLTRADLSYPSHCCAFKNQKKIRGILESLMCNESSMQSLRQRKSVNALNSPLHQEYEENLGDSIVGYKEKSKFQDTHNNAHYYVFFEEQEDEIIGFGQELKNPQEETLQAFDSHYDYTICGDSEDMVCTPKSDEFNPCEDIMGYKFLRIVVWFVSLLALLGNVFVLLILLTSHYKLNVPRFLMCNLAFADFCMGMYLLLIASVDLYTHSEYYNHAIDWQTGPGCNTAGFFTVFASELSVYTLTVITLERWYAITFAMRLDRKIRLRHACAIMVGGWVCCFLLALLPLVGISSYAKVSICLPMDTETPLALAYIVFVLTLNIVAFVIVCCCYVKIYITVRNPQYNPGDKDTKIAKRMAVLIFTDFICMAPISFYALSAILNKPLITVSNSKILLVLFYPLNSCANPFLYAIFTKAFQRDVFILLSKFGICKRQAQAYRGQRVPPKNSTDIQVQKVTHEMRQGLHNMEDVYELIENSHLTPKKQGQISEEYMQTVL
Chain of Luciferin 4-monooxygenase (Photinus pyralis) (P08659 whole entry, looked up): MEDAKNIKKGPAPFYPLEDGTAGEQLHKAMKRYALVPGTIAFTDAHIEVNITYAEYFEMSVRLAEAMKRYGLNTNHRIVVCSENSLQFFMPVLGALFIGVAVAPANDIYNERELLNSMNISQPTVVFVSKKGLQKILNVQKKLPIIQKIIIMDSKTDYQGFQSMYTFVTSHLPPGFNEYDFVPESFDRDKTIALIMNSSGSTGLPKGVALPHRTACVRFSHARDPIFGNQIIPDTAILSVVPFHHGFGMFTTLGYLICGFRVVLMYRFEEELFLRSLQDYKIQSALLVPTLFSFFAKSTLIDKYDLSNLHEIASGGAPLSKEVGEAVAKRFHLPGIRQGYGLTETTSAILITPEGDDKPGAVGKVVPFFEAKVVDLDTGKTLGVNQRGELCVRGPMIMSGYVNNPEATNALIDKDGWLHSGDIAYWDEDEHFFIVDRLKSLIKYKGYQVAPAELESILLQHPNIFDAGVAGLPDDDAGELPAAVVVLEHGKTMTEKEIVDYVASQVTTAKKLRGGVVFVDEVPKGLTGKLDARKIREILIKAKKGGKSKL
Chain of Nuclear receptor subfamily 1 group I member 3 (Homo sapiens) (Q14994 whole entry, looked up): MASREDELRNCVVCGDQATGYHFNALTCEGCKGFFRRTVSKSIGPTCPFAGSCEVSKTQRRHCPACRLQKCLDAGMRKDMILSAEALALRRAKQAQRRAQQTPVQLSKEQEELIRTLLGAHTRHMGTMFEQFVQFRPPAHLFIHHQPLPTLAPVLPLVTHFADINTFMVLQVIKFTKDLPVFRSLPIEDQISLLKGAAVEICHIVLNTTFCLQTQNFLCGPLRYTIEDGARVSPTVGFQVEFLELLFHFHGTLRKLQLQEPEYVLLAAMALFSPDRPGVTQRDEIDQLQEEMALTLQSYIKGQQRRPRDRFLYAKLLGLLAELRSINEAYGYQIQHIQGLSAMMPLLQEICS

In the case of `O=C(Cc1ccccc1)c1ccccc1`, the Potency entry in experiment [1], in experiment [2], in [3], in [4], in experiment [6] and in experiment [7] was “inactive” in each case. The Potency entry in [8], in experiment [10] and in [11] was “inactive” throughout. Besides, the Potency in [5] was 71 µM (active); in [9], 54.5 µM (active).
For the molecule `O=S(=O)(c1ccccc1)c1ccccc1`, the Potency entry in [1], in experiment [2], in [3], in experiment [4], in experiment [5] and in [6] was “inactive” throughout. Besides, the Potency entry in [7], in [8], in [9], in experiment [10], in experiment [12] and in [13] was “inactive” throughout.
As for `O=C1c2ccccc2C(=O)N1SC(Cl)(Cl)Cl`, the Potency result in experiment [1] and in experiment [13] was “inactive” each time. The Potency in experiment [2] was 53.7 µM (active) and 30.6 µM (active); in experiment [3] it was 17 µM (active) and 15.4 µM (active); in experiment [4], 24 µM (active) and 27.3 µM (active); in experiment [5] it was 15.7 µM (active) and 20 µM (active); in experiment [6], 26.9 µM (active) and 43.3 µM (active); in experiment [7], 24 µM (active) and 19.3 µM (active). The Potency is 19.1 µM (active) and 15.4 µM (active) in experiment [8]; 26.9 µM (active) and 24.3 µM (active) in experiment [10]; 53.7 µM (active) and 61.1 µM (active) in experiment [12].
As for `CN1CC[C@]23c4c5ccc(O)c4O[C@H]2[C@@H](O)CC[C@H]3[C@H]1C5`, the Potency entry in experiment [1], in [2], in experiment [3], in experiment [4], in experiment [5] and in experiment [6] was “inactive” in each case. In addition, the Potency result in [7], in [8], in experiment [9] and in [10] was “inactive” throughout.
Turning to `O=C(NCNC(=O)NC1C(=O)NC(=O)N1CO)NC1C(=O)NC(=O)N1CO` (centres undefined), the Potency result in experiment [1], in [2], in [3], in experiment [14], in [4] and in experiment [5] was “inactive” each time. Besides, the Potency entry in experiment [10], in [12], in experiment [13] and in [11] was “inactive” throughout.
For `CON(C)C(=O)Nc1ccc(Cl)cc1`, the Potency result in experiment [1], in experiment [2], in experiment [3], in [4], in [5] and in [6] was “inactive” each time. Also, the Potency result in [7] and in [10] was “inactive” in each case.
As for `CCOC(C(=O)OCCN(C)C)(c1ccccc1)c1ccccc1`, the Potency result in experiment [1], in experiment [2], in experiment [3], in experiment [14], in experiment [4] and in [5] was “inactive” in each case. Further, the Potency entry in [7], in experiment [8], in experiment [10], in experiment [12] and in experiment [13] was “inactive” each time.
For the molecule `CC(Oc1cccc(Cl)c1)C(=O)O` (centres undefined), the Potency result in experiment [1], in [2], in [3], in experiment [14], in [4] and in experiment [5] was “inactive” each time. For the same molecule, the Potency result in experiment [7], in [8], in experiment [9], in [10] and in experiment [11] was “inactive” throughout.
Regarding `CN[C@@H](C)[C@H](O)c1ccccc1`, the Potency entry in experiment [1], in experiment [2], in experiment [3], in [4], in experiment [5] and in [6] was “inactive” in each case. In addition, the Potency result in experiment [7], in [8], in experiment [9], in experiment [10] and in [11] was “inactive” throughout.
As to `CN(C1CCCCC1)C1CCCCC1`, the Potency result in [1], in experiment [2], in [3], in experiment [4], in experiment [5] and in [6] was “inactive” each time. The Potency result in experiment [7], in [8], in [10] and in [11] was “inactive” in each case.
`CCCN(CCC)C(=O)Cc1c(-c2ccc(Cl)cc2)nc2ccc(Cl)cn12`: the Potency result in [1], in [2], in [3], in experiment [14], in experiment [7] and in [8] was “inactive” throughout. Also, the Potency result in experiment [10] and in [11] was “inactive” in each case.
Take `CC(C)(C)N(NC(=O)c1ccc(Cl)cc1)C(=O)c1ccccc1`: the Potency entry in experiment [1], in [2], in experiment [3], in [14], in experiment [5] and in experiment [8] was “inactive” in each case. In addition, the Potency entry in [9], in [10], in experiment [12] and in experiment [13] was “inactive” throughout. In experiment [4], the Potency was 12.1 µM (active).
